We go through 37 compounds from the supplement of paper PMC3342239.

Where a name gives a salt, the structure may show the parent alone.

This assay has as its system Saccharomyces cerevisiae. The assay can be described thus: fraction of cells in G1 phase (DNA content, flow cytometry); higher = more cells with unreplicated DNA (G1 delay). Particulars: temperature: 30 C; YPD; JTY2953 pdr5 snq2 (sensitized); drug added to: cultures diluted from stationary phase; 6-7 h. Put shortly: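 S. cerevisiae in YPD at 30°C was treated with library drugs, with DMSO-only wells as reference. Sensitized JTY2953 cultures diluted 1∶200 from overnight received a final 20 µg/ml and were fixed after 6–7 h; other runs dosed dividing JTY2953 (fixed 6 h later) or BY4741 (4.33 h later). Ethanol-fixed cells were stained with SYTOX Green and 10,000 events read by flow cytometry. G1 fraction is the Dean-Jett-Fox G1 peak area over G1 plus G2/M areas.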
For orientation: A flow cytometer gives signals particle by particle.
On to `CNC(=C[N+](=O)[O-])NCCSCc1ccc(CN(C)C)o1` [Ranitidine HCl] (63.6114 µM), for which the “fraction of cells in G1 phase” value was 0.501.
Take `Clc1ccc2c(c1)CCc1cccnc1C2=C1CCNCC1` [Desloratadine] (64.3439 µM): the “fraction of cells in G1 phase” value worked out at 0.5.
As to `CCC[S+]([O-])c1ccc2[nH]c(NC(=O)OC)nc2c1` (configuration not stated) [Ricobendazole] (71.0895 µM), the “fraction of cells in G1 phase” value was determined as 0.485.
With `CCOC(=O)[N-]c1c[n+](N2CCOCC2)no1` [Molsidomine] (82.564 µM), the “fraction of cells in G1 phase” value worked out at 0.543.
Then `CC1=C(CC(=O)O)c2cc(F)ccc2/C1=C\c1ccc([S+](C)[O-])cc1` (configuration not stated) [Sulindac] (56.1137 µM), with 0.521.
The figure for `C[C@H]1COc2c(N3CCN(C)CC3)c(F)cc3c(=O)c(C(=O)O)cn1c23` [Levofloxacin HCl] (55.344 µM) is 0.471.
Then `CC(=O)O[C@@]12CO[C@@H]1C[C@H](O)[C@@]1(C)C(=O)[C@H](O)C3=C(C)[C@@H](OC(=O)[C@H](O)[C@@H](NC(=O)OC(C)(C)C)c4ccccc4)C[C@@](O)([C@@H](OC(=O)c4ccccc4)[C@H]21)C3(C)C` [Docetaxil] (24.7555 µM), with 0.507.
`CC(C)(CO)[C@@H](O)C(=O)NCCC(=O)O` [Pantothenic acid] (91.2244 µM): the “fraction of cells in G1 phase” value came out at 0.484.
As to `CCN(CC)CC(=O)Nc1c(C)cccc1C` [Lidocaine] (73.8552 µM), the “fraction of cells in G1 phase” value came to 0.499.
Take `CCC(=O)O[C@@H](O[P@](=O)(CCCCc1ccccc1)CC(=O)N1C[C@H](C2CCCCC2)C[C@H]1C(=O)O)C(C)C` [Fosinopril] (35.4813 µM): the “fraction of cells in G1 phase” value amounted to 0.501.
Take `Nc1ccc(S(=O)(=O)Nc2ncccn2)cc1` [Sulfadiazine] (79.9102 µM): the “fraction of cells in G1 phase” value worked out at 0.521.
The figure for `CCN1CCCC1CNC(=O)c1cc(S(=O)(=O)CC)c(N)cc1OC` (configuration not stated) [Amisulpride] (54.1272 µM) is 0.471; for `Cn1c(NCCN(CCO)CCCc2ccc([N+](=O)[O-])cc2)cc(=O)n(C)c1=O` [Nifekalant HCl] (49.327 µM) it is 0.479.
Regarding `O=C(NCCO[N+](=O)[O-])c1cccnc1` [Nicorandil] (94.7066 µM), the “fraction of cells in G1 phase” value was determined as 0.516.
Consider `CN1CCc2cccc3c2[C@H]1Cc1ccc(O)c(O)c1-3` [Apomorphine r (-)] (74.8137 µM), for which the “fraction of cells in G1 phase” value worked out at 0.483.
Then `C[C@@H](O)[C@H]1C(=O)N2C(C(=O)O)=C(S[C@@H]3CN[C@H](C(=O)N(C)C)C3)[C@H](C)[C@H]12` [Meropenem] (52.1553 µM), with 0.495.
The figure for `CC(C)C[C@H](NC(=O)[C@@H](Cc1c[nH]c2ccccc12)NC(=O)[C@H](Cc1ccc(O)cc1)NC(=O)[C@H](CO)NC(=O)[C@H](Cc1c[nH]c2ccccc12)NC(=O)[C@H](Cc1c[nH]cn1)NC(=O)[C@@H]1CCC(=O)N1)C(=O)N[C@@H](CCCNC(=N)N)C(=O)N1CCC[C@H]1C(=O)NCC(N)=O` [Triptorelin] (15.2499 µM) is 0.468; for `CCCCCOC(=O)Nc1nc(=O)n([C@@H]2O[C@H](C)[C@@H](O)[C@H]2O)cc1F` [Capecitabine] (55.6483 µM) it is 0.442.
For `CCOc1nc2cccc(C(=O)O)c2n1Cc1ccc(-c2ccccc2-c2nnn[nH]2)cc1` [Candesartan] (45.4065 µM), the “fraction of cells in G1 phase” value worked out at 0.506.
As for `CC(Oc1c(Cl)cccc1Cl)C1=NCCN1` (configuration not stated) [Lofexidine] (77.1792 µM), the “fraction of cells in G1 phase” value worked out at 0.483.
Then `Nc1c2c(nc3ccccc13)CCCC2O` (configuration not stated) [Hydroxytacrine maleate] (93.3405 µM), with 0.513; and `Cc1ccc(-c2ncc(Cl)cc2-c2ccc(S(C)(=O)=O)cc2)cn1` [Etoricoxib] (55.7337 µM), with 0.511; and `CCOC(=O)c1cnc2c(cnn2CC)c1NN=C(C)C` [Etazolate] (69.1229 µM), with 0.5.
As to `O=C(CCCN1CCN(c2ccccn2)CC1)c1ccc(F)cc1` [Azaperone] (61.0864 µM), the “fraction of cells in G1 phase” value was 0.582.
In the case of `C#Cc1cccc(Nc2ncnc3cc(OCCOC)c(OCCOC)cc23)c1` [Erlotinib] (50.8329 µM), the “fraction of cells in G1 phase” value stood at 0.527.
On to `N=C(N)NC(=O)Cc1c(Cl)cccc1Cl` [Guanfacine HCl] (70.7818 µM), for which the “fraction of cells in G1 phase” value was 0.495.
As to `COc1cccc2c1C(=O)c1c(O)c3c(c(O)c1C2=O)C[C@@](O)(C(C)=O)C[C@@H]3O[C@H]1C[C@H](N)[C@H](O)[C@H](C)O1` [Daunorubicin HCl] (37.9123 µM), the “fraction of cells in G1 phase” value was 0.596.
On to `CC(C)NCC(O)COc1cccc2ccccc12` (configuration not stated) [Propranolol] (77.1155 µM), for which the “fraction of cells in G1 phase” value amounted to 0.477.
As for `CCCCC[C@H](O)/C=C/[C@@H]1[C@@H](C/C=C\CCCC(=O)O)[C@@H](O)C[C@H]1O` [Dinoprost] (56.4189 µM), the “fraction of cells in G1 phase” value was 0.523.
For `CCN(CC)CCNC(=O)c1ccc(N)cc1` [Procainamide] (73.5835 µM), the “fraction of cells in G1 phase” value turned out to be 0.494.
Then `CN1CCN(CC(=O)N2c3ccccc3C(=O)Nc3cccnc32)CC1` [Pirenzepine 2HCl] (56.9133 µM), with 0.534; and `CN1CCN(C2=Nc3ccccc3Sc3ccc(Cl)cc32)CC1` [Clothiapine] (58.1596 µM), with 0.431.
Take `CCCOc1ccc2[nH]c(NC(=O)OC)nc2c1` [Oxibendazole] (80.2338 µM): the “fraction of cells in G1 phase” value is 0.481.
Take `CC(C)(O/N=C(\C(=O)N[C@@H]1C(=O)N2C(C(=O)[O-])=C(C[n+]3ccccc3)CS[C@H]12)c1csc(N)n1)C(=O)O` [Ceftazidime] (36.5909 µM): the “fraction of cells in G1 phase” value was found to be 0.486.
As for `O=C(O)CCCc1ccccc1` [Sodium phenylbutyrate] (107.418 µM), the “fraction of cells in G1 phase” value amounted to 0.491.
The figure for `CC[C@]1(O)C[C@H]2CN(CCc3c([nH]c4ccccc34)[C@@](C(=O)OC)(c3cc4c(cc3OC)N(C=O)[C@H]3[C@@](O)(C(=O)OC)[C@H](OC(C)=O)[C@]5(CC)C=CCN6CC[C@]43[C@@H]65)C2)C1` [Vincristine sulfate] (24.243 µM) is 0.481; for `C[C@H]1[C@H](NC(=O)/C(=N\OC(C)(C)C(=O)O)c2csc(N)n2)C(=O)N1S(=O)(=O)O` [Aztreonam] (45.9309 µM) it is 0.489.
